Columns and labels:
Experiment in all cases: log2 ratio of Biotin-Ahx-Ub-VS probe labelling (fragment/DMSO); higher = less target engagement (more negative = stronger competition), active = hit call of the paper (q ≤ 0.05, log2 ratio ≤ -1)
Conditions in all cases: compound concentration: 200 uM; treatment time: 3 h
[1] = target: T1, OTUD6B (UniProt Q8N6M0)
T1 sequence (whole entry): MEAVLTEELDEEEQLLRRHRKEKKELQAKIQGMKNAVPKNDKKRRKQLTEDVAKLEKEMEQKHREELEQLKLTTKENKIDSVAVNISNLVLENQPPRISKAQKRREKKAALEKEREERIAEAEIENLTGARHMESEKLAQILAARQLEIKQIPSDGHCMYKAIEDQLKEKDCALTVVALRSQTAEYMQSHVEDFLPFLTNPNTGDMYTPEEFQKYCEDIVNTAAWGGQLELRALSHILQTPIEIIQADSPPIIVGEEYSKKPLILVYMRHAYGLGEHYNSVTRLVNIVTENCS
Method in brief: (§1)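 Using Biotin-Ahx-Ub-VS at 0.5 µM final for 1 h, DUBs were labelled in HEK293T lysate (495 µg per sample) that had first been treated in triplicate with fragment at 200 µM or vehicle for 3 h. NeutrAvidin enrichment, LysC and trypsin digestion and diaPASEF LC-MS/MS followed. Spectronaut label-free quantities were global-median-normalised. Values are average log2 fragment/vehicle ratios by unpaired t-test, using proteins with ≥2 unique peptides.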

[2] = target: T2, OTUD7B (UniProt Q6GQQ9)
T2 sequence (whole entry): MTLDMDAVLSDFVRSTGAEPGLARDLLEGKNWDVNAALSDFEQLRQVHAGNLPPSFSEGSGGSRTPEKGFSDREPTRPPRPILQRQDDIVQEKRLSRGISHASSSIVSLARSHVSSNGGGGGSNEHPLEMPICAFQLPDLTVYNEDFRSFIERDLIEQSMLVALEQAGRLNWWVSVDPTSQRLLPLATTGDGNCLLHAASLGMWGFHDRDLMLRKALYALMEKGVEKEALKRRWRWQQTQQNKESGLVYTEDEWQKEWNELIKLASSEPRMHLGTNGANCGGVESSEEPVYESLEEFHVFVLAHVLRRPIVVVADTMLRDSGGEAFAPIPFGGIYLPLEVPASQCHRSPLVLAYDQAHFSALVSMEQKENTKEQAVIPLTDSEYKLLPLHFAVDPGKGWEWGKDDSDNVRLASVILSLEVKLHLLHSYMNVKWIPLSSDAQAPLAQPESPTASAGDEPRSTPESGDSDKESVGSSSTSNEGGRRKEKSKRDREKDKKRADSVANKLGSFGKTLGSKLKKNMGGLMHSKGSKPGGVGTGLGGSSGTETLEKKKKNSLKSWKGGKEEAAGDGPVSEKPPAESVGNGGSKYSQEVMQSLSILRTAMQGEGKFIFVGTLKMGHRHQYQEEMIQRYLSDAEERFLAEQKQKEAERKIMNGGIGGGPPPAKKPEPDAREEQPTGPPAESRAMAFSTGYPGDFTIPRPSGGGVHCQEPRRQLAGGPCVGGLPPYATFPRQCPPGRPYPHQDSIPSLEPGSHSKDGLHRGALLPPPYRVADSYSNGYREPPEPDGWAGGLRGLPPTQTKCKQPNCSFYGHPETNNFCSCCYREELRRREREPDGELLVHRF
Method in brief: as §1

[3] = target: PRPF8 (UniProt Q6P2Q9)
Method in brief: as §1

[4] = target: T3, PSMD7 (UniProt P51665)
T3 sequence (whole entry): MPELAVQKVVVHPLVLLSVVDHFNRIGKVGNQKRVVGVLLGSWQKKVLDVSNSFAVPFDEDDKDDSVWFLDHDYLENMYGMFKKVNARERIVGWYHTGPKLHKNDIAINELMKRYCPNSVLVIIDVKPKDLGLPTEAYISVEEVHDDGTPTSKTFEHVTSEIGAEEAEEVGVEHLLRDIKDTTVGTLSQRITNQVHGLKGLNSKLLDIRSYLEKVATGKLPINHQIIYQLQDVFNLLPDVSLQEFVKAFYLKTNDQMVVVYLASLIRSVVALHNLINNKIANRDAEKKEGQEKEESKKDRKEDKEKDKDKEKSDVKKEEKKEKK
Method in brief: as §1

[5] = target: UCHL1 (UniProt P09936)
Method in brief: as §1

[6] = target: T4, UCHL3 (UniProt P15374)
T4 sequence (whole entry): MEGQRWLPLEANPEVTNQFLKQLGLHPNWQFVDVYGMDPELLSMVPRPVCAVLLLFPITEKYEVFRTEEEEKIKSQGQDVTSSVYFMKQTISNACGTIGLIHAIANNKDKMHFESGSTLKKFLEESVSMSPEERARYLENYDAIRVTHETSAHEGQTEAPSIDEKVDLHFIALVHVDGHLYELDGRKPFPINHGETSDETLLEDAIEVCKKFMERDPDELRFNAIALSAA
Method in brief: as §1

[7] = target: T5, UCHL5 (UniProt Q9Y5K5)
T5 sequence (whole entry): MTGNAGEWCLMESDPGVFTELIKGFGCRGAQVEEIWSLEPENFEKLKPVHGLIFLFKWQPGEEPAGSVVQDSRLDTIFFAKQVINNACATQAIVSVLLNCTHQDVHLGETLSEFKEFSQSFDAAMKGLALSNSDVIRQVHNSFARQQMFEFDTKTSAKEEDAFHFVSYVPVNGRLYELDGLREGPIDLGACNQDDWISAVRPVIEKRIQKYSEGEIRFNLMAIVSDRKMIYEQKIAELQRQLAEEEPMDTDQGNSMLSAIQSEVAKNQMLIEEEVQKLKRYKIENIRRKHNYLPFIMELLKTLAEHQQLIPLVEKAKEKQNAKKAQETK
Method in brief: as §1

[8] = target: USP10 (UniProt Q14694)
Method in brief: as §1

[9] = target: T6, USP15 (UniProt Q9Y4E8)
T6 sequence (whole entry): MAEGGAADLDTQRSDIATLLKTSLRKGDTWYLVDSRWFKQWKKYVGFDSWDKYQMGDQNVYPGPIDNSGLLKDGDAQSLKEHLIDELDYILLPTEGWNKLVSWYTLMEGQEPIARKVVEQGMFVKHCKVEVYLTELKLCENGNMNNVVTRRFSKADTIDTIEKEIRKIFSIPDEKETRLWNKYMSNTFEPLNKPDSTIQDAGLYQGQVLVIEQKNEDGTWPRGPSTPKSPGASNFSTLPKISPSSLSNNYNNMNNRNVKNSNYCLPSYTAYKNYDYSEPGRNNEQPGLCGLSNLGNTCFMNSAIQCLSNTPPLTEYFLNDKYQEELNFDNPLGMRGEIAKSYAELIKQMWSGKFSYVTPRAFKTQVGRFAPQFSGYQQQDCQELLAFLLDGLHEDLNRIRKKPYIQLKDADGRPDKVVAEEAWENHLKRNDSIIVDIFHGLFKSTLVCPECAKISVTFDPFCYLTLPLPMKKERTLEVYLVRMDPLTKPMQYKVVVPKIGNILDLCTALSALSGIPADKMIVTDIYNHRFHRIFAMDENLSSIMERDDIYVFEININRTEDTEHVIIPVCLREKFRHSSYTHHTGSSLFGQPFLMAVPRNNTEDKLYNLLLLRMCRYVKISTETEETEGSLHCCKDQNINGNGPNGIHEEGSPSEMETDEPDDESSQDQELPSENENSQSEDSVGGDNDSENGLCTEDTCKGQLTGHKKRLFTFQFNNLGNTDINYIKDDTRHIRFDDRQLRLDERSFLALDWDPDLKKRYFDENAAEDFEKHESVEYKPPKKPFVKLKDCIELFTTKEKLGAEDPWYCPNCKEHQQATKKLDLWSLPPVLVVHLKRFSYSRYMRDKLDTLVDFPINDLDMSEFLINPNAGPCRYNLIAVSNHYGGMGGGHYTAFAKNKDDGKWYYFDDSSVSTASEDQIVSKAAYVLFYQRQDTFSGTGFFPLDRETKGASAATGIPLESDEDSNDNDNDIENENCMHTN
Method in brief: as §1

Measured: log2 ratio of Biotin-Ahx-Ub-VS probe labelling

Chain of UCHL1 (P09936 whole entry, looked up): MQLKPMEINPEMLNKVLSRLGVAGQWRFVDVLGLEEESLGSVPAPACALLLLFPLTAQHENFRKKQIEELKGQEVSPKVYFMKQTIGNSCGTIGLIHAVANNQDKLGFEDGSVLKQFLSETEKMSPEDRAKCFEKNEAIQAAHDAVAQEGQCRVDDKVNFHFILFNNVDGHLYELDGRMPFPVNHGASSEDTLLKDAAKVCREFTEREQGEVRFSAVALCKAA
Chain of USP10 (Q14694 whole entry): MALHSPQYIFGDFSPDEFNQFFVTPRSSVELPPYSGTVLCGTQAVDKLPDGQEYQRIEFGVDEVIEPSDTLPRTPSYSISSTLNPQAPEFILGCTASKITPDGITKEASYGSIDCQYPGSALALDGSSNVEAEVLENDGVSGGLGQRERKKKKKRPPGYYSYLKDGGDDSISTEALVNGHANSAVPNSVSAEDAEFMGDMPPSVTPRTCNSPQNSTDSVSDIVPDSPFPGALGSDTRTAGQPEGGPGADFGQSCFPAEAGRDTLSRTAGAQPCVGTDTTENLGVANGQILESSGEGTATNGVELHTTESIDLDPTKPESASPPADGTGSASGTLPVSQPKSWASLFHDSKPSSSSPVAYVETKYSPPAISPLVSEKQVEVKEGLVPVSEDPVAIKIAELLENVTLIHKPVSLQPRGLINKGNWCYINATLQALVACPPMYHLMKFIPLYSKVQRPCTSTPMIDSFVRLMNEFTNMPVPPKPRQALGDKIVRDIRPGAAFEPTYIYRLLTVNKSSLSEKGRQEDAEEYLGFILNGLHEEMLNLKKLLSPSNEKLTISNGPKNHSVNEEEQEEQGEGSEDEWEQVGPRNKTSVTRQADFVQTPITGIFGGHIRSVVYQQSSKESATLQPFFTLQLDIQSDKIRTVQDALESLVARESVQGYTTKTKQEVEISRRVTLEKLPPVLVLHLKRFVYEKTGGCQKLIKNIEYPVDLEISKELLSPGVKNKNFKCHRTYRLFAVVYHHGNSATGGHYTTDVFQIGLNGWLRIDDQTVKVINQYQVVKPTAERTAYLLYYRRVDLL

Cl.O=C(CCl)N[C@H]1C[C@@H](n2cccn2)C1
inactive: [1] -0.0562 | [2] -0.797 | [3] 0.13 | [4] 0.118 | [5] -1.11 | [6] 0.478 | [7] -0.14 | [8] 0.0484 | [9] -0.22

Reference: the supplement of paper PMC11732987, “Enantioselective OTUD7B fragment discovery through chemoproteomics screening and high-throughput optimisation” (Communications Chemistry, 2025)
